Experimental data from PubChem BioAssay (EPA / NIEHS).
Active and inactive are the calls of the source. Rule for the calls: active = hit-call score of the fitted dose curve at least 0.9, where 1 is the maximum; inactive = score below 0.9.

Read-out: Vascular endothelial growth factor receptor 2 (Homo sapiens) (UniProt P35968)
Assay: BSK_4H_VEGFRII: BioMAP Diversity Plus: 4H Assay for Vascular endothelial growth factor receptor 2 (VEGFR2) Biomarker Activity (AID 2283031);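 for AC50: cell-surface VEGFR2 protein level quantified by ELISA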
Settings: primary human endothelial cells (HUVEC); actives raise or lower the signal
Summary of the method: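 VEGFRII levels on human vascular endothelial primary cells were determined by ELISA at 24 hours post-dosing, with gain- or loss-of-signal fitted against DMSO controls.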

AC50, active:
CCOC(=O)COc1ccc2c(c1)CC(NCC(O)c1cccc(Cl)c1)CC2 (stereo not given) 34.5 µM
CCCCCCCCCCCCCCCO 36.8 µM
O=C(CCCCCCCCc1cccnc1)N1CCC(C=C(c2ccccc2)c2ccccc2)CC1 8 µM
CCOc1cccc(-n2cc(C(=O)N3CCN(c4cc(C(=O)O)c5ccccc5c4)CC3)nc2-c2ccc(C)cc2)c1 18.2 µM
CCc1cc(SCc2sc(-c3ccc(C(F)(F)F)cc3)nc2CN2CCN(c3ccc(OC)cc3)CC2)ccc1OCC(=O)O 4.8 µM
CC[C@H](C)C(=O)O[C@H]1C[C@@H](C)C=C2C=C[C@H](C)[C@H](CC[C@@H]3C[C@@H](O)CC(=O)O3)[C@H]21 27.3 µM

outcome, inactive:
O=C1OC(=O)C2C3C=CC(C3)C12 (stereo not given)
O=P(OC(CCl)CCl)(OC(CCl)CCl)OC(CCl)CCl
COCCOCCOCCOC
CC(C)=CCCC(C)CCO (stereo not given)
C1=CCCC=CCCC=CCC1
CC[C@H]1CC[C@H](NCc2cc3c(cc2OC)[C@H]2C[C@H]2C(=O)N3C)[C@H](c2ccccc2)N1
CC(C)(O)c1coc(S(=O)(=O)NC(=O)Nc2c3c(cc4c2CCC4)CCC3)c1
CCN(C(=O)c1cc(C)cc(OC[C@H](C)Nc2ccncc2)c1)C(C)C
Cc1ccc(S(=O)(=O)O)cc1C
CNS(=O)(=O)c1cc(C(=O)N2CCC(CCN3C4CCC3CC(n3c(C)nc5ccccc53)C4)(c3cccc(F)c3)CC2)c(Cl)cc1F (stereo not given)
CCCCC(CC)COC(=O)CCCCCCCCC(=O)OCC(CC)CCCC (stereo not given)
O=C(NS(=O)(=O)/C=C/c1ccccc1)c1ccc(F)cc1Cl
O=C(OC[C@H]1O[C@@H](OC(=O)c2cc(O)c(O)c(OC(=O)c3cc(O)c(O)c(O)c3)c2)[C@H](OC(=O)c2cc(O)c(O)c(OC(=O)c3cc(O)c(O)c(O)c3)c2)[C@@H](OC(=O)c2cc(O)c(O)c(OC(=O)c3cc(O)c(O)c(O)c3)c2)[C@@H]1OC(=O)c1cc(O)c(O)c(OC(=O)c2cc(O)c(O)c(O)c2)c1)c1cc(O)c(O)c(OC(=O)c2cc(O)c(O)c(O)c2)c1
COCCOc1cc2cc(C(=O)NC3CCN(C(C)C)CC3)n(CC(=O)Nc3ccc(Cl)cn3)c2cn1
CCCCCCCCO
CC(C)CCCCCCOC(=O)c1ccc(C(=O)OCCCCCCC(C)C)c(C(=O)OCCCCCCC(C)C)c1
Nc1nc2ncc(CNc3ccc(C(=O)N[C@@H](CCC(=O)O)C(=O)O)cc3)nc2c(=O)[nH]1
Cn1c(=O)cc(Oc2ccc(F)cc2F)c2cnc(NCC(C)(C)O)nc21
CC(=O)OCCC(C)C
COC(=O)CC(=O)OC
Cc1c(-c2cccnc2)c2ccccc2n1CCCCC(=O)O
Nc1cccc(N)c1
COC(=O)c1ccccc1O
CC[C@H]1OC(=O)[C@H](C)[C@@H](O[C@H]2C[C@@](C)(OC)[C@@H](O)[C@H](C)O2)[C@H](C)[C@@H](O[C@@H]2O[C@H](C)C[C@H](N(C)C)[C@H]2O)[C@](C)(O)C[C@@H](C)C(=O)[C@H](C)[C@@H](O)[C@]1(C)O
